Experimental data: PubChem BioAssay (NCATS)
“And” between values parts separate entries of the source, which are not always exact repeats. Identical values can stand only once. Records with an inconclusive call do not appear. Where a call stands in place of a potency, no number is given. The source made the active and inactive calls. Unless noted, the call rests on the fitted dose curve; in most records, active means well fitted curve in the direction sought with a large enough effect; inconclusive means small, poorly fitted or top-dose-only effect, or another doubt; inactive means no such curve, though single readings can be large; an effect the other way counts as inactive or inconclusive.

Tests used:
[1] = qHTS to identify inhibitors of the type 1 interferon - major histocompatibility complex class I in skeletal muscle: primary screen against the NCATS Mechanism Interrogation Plate v5.0 (MIPE) Libary (AID 1347411); details: iHSKM cells + IFN-b, HiBiT-tagged MHC-I luminescence, 24 h; series mostly up to 45.8 µM; further: nearly all actives have a fitted effect of over 65% in size; further: potency means the concentration at half of the fitted maximal effect
In short: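 HLA-B HiBit myoblasts, dexamethasone-free medium + 4 ng/ml IFN-b, 24 h compound, 11-pt 1:3 from 46 uM final. Readout: Nano-Glo HiBiT lytic luminescence after 10 min lysis, RT.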

[2] = biological target: Calcium and integrin-binding protein 1 (Homo sapiens) (UniProt Q99828); experiment: Primary qHTS for Identification of Calcium Integrin Binding Protein 1 (CIB1) Competitor (AID 1508620); details: CIB1-GST / FITC-alphaIIb peptide fluorescence polarization; series mostly up to 57.7 µM;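 further: GST tagged CIB1 binding a fluorescein labelled alphaIIb integrin peptide tracer; top concentration of the series differs between compounds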
Chain of Calcium and integrin-binding protein 1 (Homo sapiens) (Q99828 whole entry, looked up): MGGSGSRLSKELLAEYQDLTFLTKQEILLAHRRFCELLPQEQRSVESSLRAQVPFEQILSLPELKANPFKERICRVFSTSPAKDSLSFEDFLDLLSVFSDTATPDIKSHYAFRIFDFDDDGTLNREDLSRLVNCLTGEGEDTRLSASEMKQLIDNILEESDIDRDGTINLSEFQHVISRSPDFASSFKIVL
In short: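 Fluorescence polarization competition: CIB1-GST (1 uM final) preincubated with compound 15 min at room temperature, then FITC-labeled alphaIIb peptide (100 nM final) added for another 15 min. Polarization read at Ex 480/Em 540.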

[3] = Primary qHTS for small molecule stabilizers of the endoplasmic reticulum resident proteome: Secreted ER Calcium Modulated Protein (SERCaMP) assay (AID 1508630); details: SH-SY5Y GLuc-SERCaMP (Gaussia luciferase released on ER calcium loss) secretion, thapsigargin, luminescence; series mostly up to 38.4 µM; further: potency means the concentration at half of the fitted maximal effect
In short: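 The SH-SY5Y reporter protocol was run at 3 concentrations up to 38.3 uM (primary) or 11 concentrations (follow-up): 16 h compound, 100 nM thapsigargin for 4 h, then extracellular luciferase luminescence.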

[4] = biological target: Cytochrome P450 2D6 (Homo sapiens) (UniProt P10635); experiment: Cytochrome P450 family 2 subfamily D member 6 (CYP2D6) small molecule antagonists: luciferase biochemical (cell-free) qHTS assay (AID 1645840; active means well fitted curve in the direction sought with a large enough effect in the repeat runs; an effect the other way counts as inactive or inconclusive; further: nearly all actives have a fitted effect of over 55% in size; further: potency means the concentration at half of the fitted maximal effect); details: P450-Glo CYP2D6 enzyme, luciferin luminescence, 1 h; series mostly up to 57.4 µM
Chain of Cytochrome P450 2D6 (Homo sapiens) (P10635 whole entry, looked up): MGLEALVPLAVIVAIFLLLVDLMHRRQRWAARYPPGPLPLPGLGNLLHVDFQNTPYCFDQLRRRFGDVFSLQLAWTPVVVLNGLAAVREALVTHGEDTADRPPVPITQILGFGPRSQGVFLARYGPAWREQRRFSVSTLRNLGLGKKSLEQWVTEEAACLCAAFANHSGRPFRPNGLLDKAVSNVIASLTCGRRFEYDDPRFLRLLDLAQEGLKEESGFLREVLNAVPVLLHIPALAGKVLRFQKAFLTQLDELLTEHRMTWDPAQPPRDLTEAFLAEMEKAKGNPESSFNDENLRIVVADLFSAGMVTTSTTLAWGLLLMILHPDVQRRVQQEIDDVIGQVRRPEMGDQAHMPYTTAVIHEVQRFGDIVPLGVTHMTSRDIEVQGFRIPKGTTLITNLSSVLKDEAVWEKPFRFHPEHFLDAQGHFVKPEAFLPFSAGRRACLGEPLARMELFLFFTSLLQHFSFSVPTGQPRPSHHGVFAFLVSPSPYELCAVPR
In short: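 P450-Glo CYP2D6 system: proluciferin substrate converted by enzyme to luciferin, read by luminescence proportional to activity. Enzyme-substrate mix with compound 10 min at room temperature, then NADPH regeneration 1 h before detection reagent.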

[5] = biological target: Cytochrome P450 2C9 (Homo sapiens) (UniProt P11712); experiment: Cytochrome P450 family 2 subfamily C member 9 (CYP2C9) small molecule antagonists: luciferase biochemical (cell-free) qHTS assay (AID 1645842; active means well fitted curve in the direction sought with a large enough effect in the repeat runs; an effect the other way counts as inactive or inconclusive; further: nearly all actives have a fitted effect of over 55% in size; further: potency means the concentration at half of the fitted maximal effect); details: P450-Glo CYP2C9 enzyme assay, luciferin luminescence; series mostly up to 57.4 µM
Chain of Cytochrome P450 2C9 (Homo sapiens) (P11712 whole entry, looked up): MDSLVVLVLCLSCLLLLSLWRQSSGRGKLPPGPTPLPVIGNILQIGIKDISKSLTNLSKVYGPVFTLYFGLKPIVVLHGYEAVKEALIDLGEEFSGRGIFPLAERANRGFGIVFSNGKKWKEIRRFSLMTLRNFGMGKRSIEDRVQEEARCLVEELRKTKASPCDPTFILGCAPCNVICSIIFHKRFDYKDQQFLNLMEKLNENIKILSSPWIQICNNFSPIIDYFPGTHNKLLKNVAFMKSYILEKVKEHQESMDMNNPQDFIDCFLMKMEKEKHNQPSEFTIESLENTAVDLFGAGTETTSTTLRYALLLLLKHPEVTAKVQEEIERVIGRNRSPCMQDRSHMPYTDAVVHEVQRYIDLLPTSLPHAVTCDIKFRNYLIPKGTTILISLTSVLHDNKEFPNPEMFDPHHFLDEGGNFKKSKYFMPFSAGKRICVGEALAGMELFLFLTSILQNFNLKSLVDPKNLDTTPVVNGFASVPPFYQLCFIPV
In short: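 P450-Glo CYP2C9 system: proluciferin substrate with enzyme in mix containing 0.4% BSA, 10 min at room temperature, then NADPH regeneration solution added and incubated 1 h at 37C. Detection reagent stopped reaction; luminescence read after 20 min as RLU.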

SMILES	Potency [1]	outcome [2]	Potency [3]	Potency [4]	Potency [5]	activity change, negative = inhibition [1]
CCN1CCN(CC(=O)Nc2ccc(-c3cccc4c(=O)cc(N5CCOCC5)oc34)c3sc4ccccc4c23)CC1	inactive	inactive	inactive			
CCc1cc2c(cc1N1CCC(N3CCOCC3)CC1)C(C)(C)c1[nH]c3cc(C#N)ccc3c1C2=O	inactive	inactive	inactive			
CN1CCC(CNc2ccc3ncc(-c4cccc(OC(F)(F)F)c4)n3n2)CC1	14.7 µM (active)	inactive	inactive	2.39 µM (active)		
CC(C)c1noc(N2CCC(COc3ccc(-c4ccc(S(C)(=O)=O)cc4)nc3)CC2)n1	inactive	inactive	inactive	inactive		
C=CC(=O)Nc1cc2c(Nc3ccc(F)c(Cl)c3)ncnc2cc1C#CC(C)(C)N1CCN(C)CC1	8.29 µM (active)	inactive	inactive			
Cc1cc(Nc2cc(NC(=O)c3c(Cl)cccc3Cl)ccn2)nc(N)n1	4.66 µM (active)	inactive	inactive			
Cc1cn2cc(C(=O)N(C)CCO)cc(N[C@@H]3CCOc4cccc(C)c43)c2n1	inactive	inactive	inactive			
CC(C)C[C@H](NC(=O)CNC(=O)c1cc(Cl)ccc1Cl)B(O)O	0.104 µM (active)	inactive	inactive			
Nc1cccc(-c2cc3c(Oc4cccc(O)c4)ncnc3[nH]2)c1	13.1 µM (active)	inactive	inactive			
Cc1nc(Nc2n[nH]c3c2CN(C(=O)N[C@H](CN(C)C)c2ccccc2)C3(C)C)c2sccc2n1	0.0523 µM (active)	inactive	inactive			
CN1CCN(Cc2ccc(NC(=O)Nc3ccc(Oc4cc(NC(=O)C5CC5)ncn4)cc3)cc2C(F)(F)F)CC1	0.415 µM (active)	inactive	inactive	8.49 µM (active)	10.7 µM (active)	
CC(=O)c1c(C)c2cnc(Nc3ccc(N4CCNCC4)cn3)nc2n(C2CCCC2)c1=O	14.7 µM (active)	inactive	5.95 µM (active)	inactive	inactive	
COc1ccc2c(c1)CC[C@@H](CN(C)CC(=O)O)[C@H]2c1ccccc1	inactive	inactive	inactive	inactive	inactive	
Cc1cc(Nc2nc(N[C@@H](C)c3ccc(F)cc3)c(C#N)cc2F)n[nH]1	2.08 µM (active)	inactive	inactive	26.8 µM (active)	1.9 µM (active)	
CC(C)c1nn(-c2c(Cl)cccc2Cl)c2nc(Cc3ccc(OCCO)cc3)[nH]c(=O)c12	0.0294 µM (active)	inactive	inactive	inactive	5.35 µM (active)	
COc1cc2nccc(Oc3ccc(NC(=O)C4(C(=O)Nc5ccc(F)cc5)CC4)cc3)c2cc1OC	8.29 µM (active)	inactive	inactive	inactive	2.68 µM (active)	
Nc1nc(Nc2ccc(S(N)(=O)=O)cc2)nn1C(=O)c1c(F)cccc1F	4.15 µM (active)	inactive	inactive	inactive	0.12 µM (active)	
COC(=O)c1ccc2c(C(=Nc3ccc(N(C)C(=O)CN4CCN(C)CC4)cc3)c3ccccc3)c(O)[nH]c2c1	16.5 µM (active)	inactive	inactive	inactive	inactive	
CC(C)c1cnn2c(NCc3ccccc3)cc(N[C@@H](CO)[C@H](O)CO)nc12	0.186 µM (active)	inactive	inactive	inactive	3.79 µM (active)	
Cc1ccc(C(=O)Nc2ccc(CN3CCN(C)CC3)c(C(F)(F)F)c2)cc1C#Cc1cnc2cccnn12	4.15 µM (active)	inactive	inactive	16.9 µM (active)	12 µM (active)	
COc1ccc(F)c(F)c1C(=O)c1cnc(NC2CCN(S(C)(=O)=O)CC2)nc1N	2.94 µM (active)	inactive	inactive	inactive	10.7 µM (active) and 19 µM (active)	
CCS(=O)(=O)c1cccc(-c2cc(C(=O)NC3CCN(C)CC3)c(C)c3[nH]c4ncc(C)cc4c23)c1	1.86 µM (active)	inactive	inactive	inactive	4.77 µM (active)	
CNC(=O)c1ccc(N2C(=S)N(c3cnc(C#N)c(C(F)(F)F)c3)C(=O)C23CCC3)cc1F	inactive	inactive	inactive	inactive	6.74 µM (active)	
CCCNC(=O)Nc1ccc(Oc2ncnc3cc(OC)c(OC)cc23)cc1Cl	inactive	inactive	inactive	inactive	inactive	
CN(C)CC(C)(C)CNc1nn2c(-c3ccccc3)nnc2cc1C1CCC1	inactive	inactive	inactive	2.13 µM (active)	8.49 µM (active)	
NCC(=O)Nc1ccc(-n2nc(C(F)(F)F)cc2-c2ccc3c(ccc4ccccc43)c2)cc1	inactive	inactive	inactive	15.1 µM (active)	4.77 µM (active)	
NC(=O)c1c(OCc2c(F)cc(Br)cc2F)nsc1NC(=O)NCCCCN1CCCC1	33 µM (active)	inactive	inactive	10.7 µM (active)	16.9 µM (active)	

SMILES	Potency [1]	outcome [2]	Potency [3]	Potency [4]	Potency [5]	activity change, negative = inhibition [1]
O=C(O)C1(Cc2cccc(Nc3nccs3)n2)CCC(Oc2cccc(Cl)c2F)CC1 (stereo not given)	inactive	inactive	inactive	inactive	7.56 µM (active)	
Nc1ccccc1NC(=O)c1ccc(CNc2nccc(-c3cccnc3)n2)cc1	7.39 µM (active)	inactive	inactive	4.77 µM (active)	5.35 µM (active)	
O=C(Nc1cn[nH]c1-c1nc2ccc(CN3CCOCC3)cc2[nH]1)NC1CC1	3.3 µM (active)	inactive	inactive	inactive	inactive	
COc1ccc2c(OCc3nnc4ccc(-c5ccccc5)nn34)ccnc2c1	inactive	inactive	inactive	inactive	0.756 µM (active)	
CNC(=O)c1cc(Oc2ccc(NC(=O)Nc3cc(C(C)(C)C)nn3-c3ccc4ncccc4c3)c(F)c2)ccn1	8.29 µM (active)	inactive	inactive	inactive	6.74 µM (active)	
Cc1ccc2nc(NC(=O)CSc3nc4c(c(=O)n3-c3ccccc3)SCC4)sc2c1	inactive	inactive	inactive	inactive	inactive	
CNC(=O)c1c(F)cccc1Nc1nc(Nc2cc3c(cc2OC)CCN3C(=O)CN(C)C)nc2[nH]ccc12	7.39 µM (active)	inactive	inactive	inactive	0.425 µM (active)	
COc1ccc(C(=O)CC2(O)C(=O)Nc3c(Cl)ccc(Cl)c32)cc1 (stereo not given)	inactive	inactive	inactive	inactive	16.9 µM (active) and 15.1 µM (active)	
CC(C)CC(=O)Nc1n[nH]c2c1CN(C(=O)C1CCN(C)CC1)C2(C)C	1.04 µM (active)	inactive	inactive	inactive	inactive	
CC(C)(C)c1cnc(CSc2cnc(NC(=O)C3CCNCC3)s2)o1	0.262 µM (active)	inactive	inactive	25.1 µM (active)	17.8 µM (active)	
COc1ccc(-n2nc(C(N)=O)c3c2C(=O)N(c2ccc(N4CCCCC4=O)cc2)CC3)cc1	inactive	inactive	inactive	inactive	inactive	
C=CC(=O)Nc1cccc(Oc2nc(Nc3ccc(N4CCN(C)CC4)cc3)ncc2Cl)c1	16.5 µM (active)	inactive	inactive	19 µM (active)	2.39 µM (active)	
CCCn1c(=O)c2[nH]c(-c3cnn(Cc4cccc(C(F)(F)F)c4)c3)nc2n(CC)c1=O	inactive	inactive	inactive	inactive	inactive	
Cc1ccc(C(=O)Nc2cccc(C(F)(F)F)c2)cc1-c1ccc2nc(NCCN3CCOCC3)ncc2c1	5.87 µM (active)	inactive	inactive	12 µM (active)	1.69 µM (active)	
CNC(=O)c1nn(C)c2c1C(C)(C)Cc1cnc(Nc3ccc(N4CCN(C)CC4)cc3)nc1-2	5.23 µM (active)	inactive	inactive	inactive	21.3 µM (active)	
CC[C@@H]1C(=O)N(C)c2cnc(Nc3ccc(C(=O)NC4CCC(N5CCN(CC6CC6)CC5)CC4)cc3OC)nc2N1C(C)C (stereo not given in full)	6.58 µM (active)	inactive	inactive	inactive	7.56 µM (active) and 12 µM (active)	
O=C(O)Cn1nnc(-c2cc(N3CCC(Oc4cc(F)ccc4Br)CC3)no2)n1	inactive	inactive	inactive	inactive	13.5 µM (active)	
C1Cc2[nH]nc(-c3nn[nH]n3)c2C1	inactive	inactive		inactive	inactive	
O=c1[nH]nc(Sc2ncc([N+](=O)[O-])s2)n1-c1ccc2c(c1)OCCO2	6.58 µM (active)		inactive			
Cn1c(CNc2ccc(C(=N)N)cc2)nc2cc(C(=O)N(CCC(=O)O)c3ccccn3)ccc21		inactive	inactive		10.7 µM (active)	5.59% [at 0.314 µM] (inactive)
Cc1cc(Nc2ncnc3ccc(-c4ccc(CNCCS(C)(=O)=O)o4)cc23)ccc1Oc1ccn2ncnc2c1	inactive	inactive	inactive		12 µM (active)	
Cc1c(Cn2c(C)nc3c(C(=O)O)cc(N4CCOCC4)cc32)cccc1C(F)(F)F	inactive	inactive	inactive		inactive	
Cn1c2cc(S(C)=O)sc2c2cnn(Cc3cccc(N)c3)c(=O)c21 (stereo not given)	inactive	inactive	inactive		19 µM (active)	
Cc1ccc(CN2CCNCC2)cc1NC(=O)CNc1ccc(F)c(F)c1	inactive	inactive	inactive		inactive	
Nc1ncnc2c1c(-c1cnc3[nH]ccc3c1)nn2C1CCCC1	0.829 µM (active)	inactive		inactive	0.425 µM (active)	
CNc1nccc(-c2cccnc2Oc2cc(C(=O)Nc3cccc(C(F)(F)F)c3)ccc2C)n1	5.87 µM (active)	inactive	inactive		3.01 µM (active)	
CNC(=O)CN1CCC(Oc2cc3c(Nc4cccc(Cl)c4F)ncnc3cc2OC)CC1	inactive	inactive	inactive		9.52 µM (active)	
